This is part of a sample that, as a whole, favours compounds with a hit. Of some 79,000 tested, about 15% had one in any assay. Rule as the data show it: active = growth inhibition above about 70%; inactive = the rest. Where a SMILES comes first, the peptide text is derived from it. The star is where a group is joined. Cbz = O=C(OCc1ccccc1)*
Key:
[1] = NCI Yeast Anticancer Drug Screen. Data for the rad50 strain (AID 155);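 also: 0% = growth of vehicle-only cultures of the same strain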; details: S. cerevisiae rad50 strain growth inhibition; at 50.0 µM; stronger effect = higher value
Summary of the method: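 Readout: growth inhibition relative to vehicle-treated cultures. Compound exposure was carried out in a genetically defined yeast strain deficient in DNA damage repair.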

[2] = NCI Yeast Anticancer Drug Screen. Data for the mec2-1 strain (AID 157); details: S. cerevisiae mec2-1 strain, at 50.0 µM, stronger effect = higher value
Summary of the method: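 Compounds were applied to mec2-1 yeast cells. Their growth was then compared with that of vehicle-treated cultures to give growth inhibition.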

[3] = NCI Yeast Anticancer Drug Screen. Data for the sgs1 mgt1 strain (AID 161);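 also: 0% = growth of cultures given vehicle only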; details: S. cerevisiae sgs1 mgt1 strain, at 50.0 µM, stronger effect = higher value
Summary of the method: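 Percent growth inhibition was derived by comparing compound-exposed mutant yeast with vehicle-exposed cultures. The strain carries alterations in DNA damage repair.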

[4] = NCI Yeast Anticancer Drug Screen. Data for the cln2 rad14 strain (AID 165);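 also: 0% = growth equal to vehicle treated cultures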; details: S. cerevisiae cln2 rad14 strain, at 50.0 µM, stronger effect = higher value
Summary of the method: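 Strain: cln2 rad14 yeast, altered in cell cycle control and DNA damage repair. Read-out: growth inhibition vs vehicle.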

[5] = NCI Yeast Anticancer Drug Screen. Data for the bub3 strain (AID 167); details: S. cerevisiae bub3 mutant strain, at 50.0 µM, stronger effect = higher value
Summary of the method: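 Readout: yeast growth inhibition, expressed relative to vehicle-only wells. The test organism is a mutant strain from a panel with lesions in DNA repair or checkpoint genes.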

[6] = NCI Yeast Anticancer Drug Screen. Data for the mlh1 rad18 strain (AID 175); details: S. cerevisiae mlh1 rad18 strain growth inhibition; at 50.0 µM; stronger effect = higher value
Summary of the method: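 A repair-deficient yeast strain is exposed to test compound, and growth is scored relative to vehicle-treated controls.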

Measured: growth inhibition

FC(F)(F)c1cccc2[nH]cnc12
inactive: [1] -24.6% | [2] -2.85% | [3] 6.25% | [4] -12.4% | [5] -4.65% | [6] 2.3%

O=C1Cc2ccccc2CN1
inactive: [1] -6.95% | [2] 13.3% | [3] -3.5% | [4] 19.6% | [5] 2.15% | [6] 32.3%

O=C(OCc1c(-c2ccccc2)nn(-c2ccccc2)c1COC(=O)Oc1ccccc1)Oc1ccccc1
inactive: [1] -2.8% | [2] -14.6% | [3] -11.8% | [4] 17.8% | [5] -11.2% | [6] 10.2%

C=CC(O)C(C)C (stereo not drawn)
inactive: [1] 10.7% | [2] -8.35% | [3] -2.55% | [4] -2.95% | [5] -1.55% | [6] 3.1%

CCS(=O)(=O)/C=C/c1ccco1
inactive: [1] 28.3% | [2] -18.6% | [3] 5.45% | [4] -36.9% | [5] 19.6% | [6] -14.9%

O=C1CC(N2CCOCC2)c2ccccc21 (stereo not drawn)
inactive: [1] 30% | [2] 11.1% | [3] 12.6% | [4] -21.1% | [5] -14% | [6] 14.2%

CCCN(CCC)C1=Nc2ccccc2-n2cnnc2C1
inactive: [1] -22.4% | [2] 3.45% | [3] -25.6% | [4] 3.1% | [5] -2.25% | [6] -11.4%

CC(C)C(NC(=O)C(Cc1ccc(O)cc1)NC(=O)OCc1ccccc1)C(=O)O (stereo not drawn) (Cbz-Tyr-Val-OH; configuration not given here)
inactive: [1] 10.2% | [2] -3.25% | [3] -3.85% | [4] -29.6% | [5] -3.15% | [6] 1.8%

CC(=O)c1cccc(NC(=O)Nc2ccc(Nc3ccccc3)cc2)c1
inactive: [1] 3.8% | [2] 6.5% | [3] 5.6% | [4] 2.6% | [5] 21.8% | [6] -0.8%

CC(=O)OC1CCC2(C)C(=CCC3C2CCC2(C)C(/C(C)=N/NC(N)=O)CCC32)C1 (stereo not drawn)
inactive: [1] 14.4% | [2] -2.8% | [3] -0.1% | [4] -39.6% | [5] -0.6% | [6] -0.5%

COc1ccc(-c2cc(=O)c3cc(C)c(C)c(C(=O)O)c3o2)cc1
inactive: [1] -10.5% | [2] -2.95% | [3] -5.4% | [4] 10.8% | [5] -8.7% | [6] 0.75%

NC1=NC(=O)C2(CCCCC2)S1
inactive: [1] -9.6% | [2] -4.8% | [3] -21.2% | [4] -47.6% | [5] -8% | [6] -24.6%

COC(=O)C1(c2ccccc2)Cc2ccccc2-c2ccccc21 (stereo not drawn)
inactive: [1] -24.1% | [2] -9.5% | [3] -10.2% | [4] -16.3% | [5] 26.1% | [6] -17%

COc1ccc(C2N3CCCCC3[C@@H]3c4[nH]c5ccccc5c4CCN23)c(OC)c1 (stereo partly drawn)
inactive: [1] -30.2% | [2] -24.4% | [3] -26.6% | [4] 6.1% | [5] -5.3% | [6] -9.65%

COc1cc(C=O)c([N+](=O)[O-])cc1OC
inactive: [1] 14.2% | [2] -20.7% | [3] 18.2% | [4] 20.9% | [5] -8.5% | [6] -8.85%

CC(=S)NC(O)C(=O)c1ccccc1 (stereo not drawn)
inactive: [1] 9.85% | [2] 12.8% | [3] 45% | [4] 8.6% | [5] 45.2% | [6] 6.45%

ClCCOCc1ccc(Cl)c(Cl)c1
inactive: [1] 8.8% | [2] -16.9% | [3] 6.15% | [4] -13.5% | [5] -18% | [6] 9%

COC1=CC(=O)C(c2cc(O)c(OC)cc2O)=CC1=O
inactive: [1] -0.15% | [2] 4.45% | [3] -3.65% | [4] -8.65% | [5] 4.5% | [6] 5.2%
